Assay results as given in ChEMBL document CHEMBL2218924, “A broad activity screen in support of a chemogenomic map for kinase signalling research and drug discovery” (Biochem J, 2013).

Assays:
[1] = target: Death-associated protein kinase 1 (Homo sapiens) (UniProt P53355); settings: at 10 µM
[2] = target: Death-associated protein kinase 2 (Homo sapiens) (UniProt Q9UIK4); settings: at 1 µM
[3] = target: Death-associated protein kinase 2 (Homo sapiens) (UniProt Q9UIK4); settings: at 10 µM
[4] = target: T1, Serine/threonine-protein kinase DCLK2 (Homo sapiens) (UniProt Q8N568); settings: at 1 µM
T1 sequence (whole entry): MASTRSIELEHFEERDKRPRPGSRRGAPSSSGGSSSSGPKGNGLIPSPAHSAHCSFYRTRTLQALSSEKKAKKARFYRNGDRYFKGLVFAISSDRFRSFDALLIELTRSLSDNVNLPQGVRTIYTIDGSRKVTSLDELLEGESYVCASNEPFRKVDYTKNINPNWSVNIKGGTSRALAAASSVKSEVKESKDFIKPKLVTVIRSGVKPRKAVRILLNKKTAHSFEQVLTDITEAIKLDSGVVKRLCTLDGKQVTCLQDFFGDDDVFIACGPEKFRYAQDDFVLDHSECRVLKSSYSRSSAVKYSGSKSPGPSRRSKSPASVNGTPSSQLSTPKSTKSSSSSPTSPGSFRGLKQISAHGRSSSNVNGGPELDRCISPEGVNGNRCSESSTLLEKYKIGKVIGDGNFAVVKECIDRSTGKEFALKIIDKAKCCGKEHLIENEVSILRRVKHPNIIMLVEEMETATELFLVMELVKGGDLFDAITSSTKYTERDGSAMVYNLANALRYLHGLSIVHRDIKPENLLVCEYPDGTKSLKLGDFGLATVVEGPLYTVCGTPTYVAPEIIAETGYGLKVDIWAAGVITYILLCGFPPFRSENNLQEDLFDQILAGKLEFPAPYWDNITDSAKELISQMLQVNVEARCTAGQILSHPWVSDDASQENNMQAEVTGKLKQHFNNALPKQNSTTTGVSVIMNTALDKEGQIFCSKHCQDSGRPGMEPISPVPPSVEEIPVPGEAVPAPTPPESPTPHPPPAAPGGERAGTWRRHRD

[5] = target: T1, Serine/threonine-protein kinase DCLK2 (Homo sapiens); settings: at 10 µM
[6] = target: T2, Discoidin domain-containing receptor 2 (Homo sapiens) (UniProt Q16832); settings: at 1 µM
T2 sequence (whole entry): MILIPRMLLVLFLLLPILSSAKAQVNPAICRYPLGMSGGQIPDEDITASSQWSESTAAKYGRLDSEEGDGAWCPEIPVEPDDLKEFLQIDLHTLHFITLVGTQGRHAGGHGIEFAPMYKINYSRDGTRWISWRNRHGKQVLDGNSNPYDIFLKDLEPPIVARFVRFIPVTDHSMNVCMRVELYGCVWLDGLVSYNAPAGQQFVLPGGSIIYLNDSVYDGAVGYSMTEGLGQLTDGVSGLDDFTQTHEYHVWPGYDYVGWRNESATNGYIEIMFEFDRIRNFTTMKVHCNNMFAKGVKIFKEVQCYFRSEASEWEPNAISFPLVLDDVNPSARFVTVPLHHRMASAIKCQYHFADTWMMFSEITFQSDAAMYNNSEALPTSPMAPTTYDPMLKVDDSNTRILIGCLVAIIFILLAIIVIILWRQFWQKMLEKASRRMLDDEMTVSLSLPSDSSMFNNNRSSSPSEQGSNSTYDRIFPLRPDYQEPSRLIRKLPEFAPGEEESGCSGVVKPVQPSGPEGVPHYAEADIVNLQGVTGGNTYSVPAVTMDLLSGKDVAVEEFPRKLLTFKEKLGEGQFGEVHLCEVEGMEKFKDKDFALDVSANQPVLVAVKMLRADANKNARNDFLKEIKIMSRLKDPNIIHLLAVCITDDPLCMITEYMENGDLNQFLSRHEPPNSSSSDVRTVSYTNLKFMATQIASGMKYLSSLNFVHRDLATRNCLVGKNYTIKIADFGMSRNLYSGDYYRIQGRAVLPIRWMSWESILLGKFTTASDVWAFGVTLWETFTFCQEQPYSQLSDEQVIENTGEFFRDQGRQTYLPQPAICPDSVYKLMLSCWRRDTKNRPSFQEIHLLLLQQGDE

[7] = target: T2, Discoidin domain-containing receptor 2 (Homo sapiens); settings: at 10 µM
[8] = target: T3, Myotonin-protein kinase (Homo sapiens) (UniProt Q09013); settings: at 1 µM
T3 sequence (whole entry): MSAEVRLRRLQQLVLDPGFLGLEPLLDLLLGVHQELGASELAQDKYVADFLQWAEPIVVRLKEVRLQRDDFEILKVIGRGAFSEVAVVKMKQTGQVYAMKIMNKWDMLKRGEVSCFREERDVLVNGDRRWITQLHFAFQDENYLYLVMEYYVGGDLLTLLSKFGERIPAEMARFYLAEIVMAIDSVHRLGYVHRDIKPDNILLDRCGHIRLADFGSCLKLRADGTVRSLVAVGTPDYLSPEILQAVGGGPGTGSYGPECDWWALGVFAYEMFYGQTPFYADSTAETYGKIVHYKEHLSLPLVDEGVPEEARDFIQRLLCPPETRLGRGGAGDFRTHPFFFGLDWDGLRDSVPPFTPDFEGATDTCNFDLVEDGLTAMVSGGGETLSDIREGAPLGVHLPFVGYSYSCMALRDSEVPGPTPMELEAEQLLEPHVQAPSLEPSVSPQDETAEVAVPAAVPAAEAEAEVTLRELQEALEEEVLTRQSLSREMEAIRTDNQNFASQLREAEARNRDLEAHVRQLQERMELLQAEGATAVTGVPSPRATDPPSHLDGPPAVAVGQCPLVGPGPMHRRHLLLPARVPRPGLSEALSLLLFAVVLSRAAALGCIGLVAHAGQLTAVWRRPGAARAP

[9] = target: T3, Myotonin-protein kinase (Homo sapiens); settings: at 10 µM
[10] = target: T4, Serine/threonine-protein kinase 17A (Homo sapiens) (UniProt Q9UEE5); settings: at 1 µM
T4 sequence (whole entry): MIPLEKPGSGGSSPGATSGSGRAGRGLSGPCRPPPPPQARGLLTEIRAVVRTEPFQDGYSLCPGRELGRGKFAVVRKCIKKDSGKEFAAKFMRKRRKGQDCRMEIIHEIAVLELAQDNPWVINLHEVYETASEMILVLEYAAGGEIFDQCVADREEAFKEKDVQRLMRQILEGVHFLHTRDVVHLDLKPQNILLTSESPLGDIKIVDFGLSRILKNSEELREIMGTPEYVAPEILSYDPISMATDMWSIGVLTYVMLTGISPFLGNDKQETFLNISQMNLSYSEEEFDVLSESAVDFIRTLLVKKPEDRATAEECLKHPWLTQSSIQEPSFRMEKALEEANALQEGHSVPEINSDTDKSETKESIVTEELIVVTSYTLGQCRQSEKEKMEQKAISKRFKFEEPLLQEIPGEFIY

[11] = target: T4, Serine/threonine-protein kinase 17A (Homo sapiens); settings: at 10 µM
[12] = target: T5, Dual specificity tyrosine-phosphorylation-regulated kinase 2 (Homo sapiens) (UniProt Q92630); settings: at 1 µM
T5 sequence (whole entry): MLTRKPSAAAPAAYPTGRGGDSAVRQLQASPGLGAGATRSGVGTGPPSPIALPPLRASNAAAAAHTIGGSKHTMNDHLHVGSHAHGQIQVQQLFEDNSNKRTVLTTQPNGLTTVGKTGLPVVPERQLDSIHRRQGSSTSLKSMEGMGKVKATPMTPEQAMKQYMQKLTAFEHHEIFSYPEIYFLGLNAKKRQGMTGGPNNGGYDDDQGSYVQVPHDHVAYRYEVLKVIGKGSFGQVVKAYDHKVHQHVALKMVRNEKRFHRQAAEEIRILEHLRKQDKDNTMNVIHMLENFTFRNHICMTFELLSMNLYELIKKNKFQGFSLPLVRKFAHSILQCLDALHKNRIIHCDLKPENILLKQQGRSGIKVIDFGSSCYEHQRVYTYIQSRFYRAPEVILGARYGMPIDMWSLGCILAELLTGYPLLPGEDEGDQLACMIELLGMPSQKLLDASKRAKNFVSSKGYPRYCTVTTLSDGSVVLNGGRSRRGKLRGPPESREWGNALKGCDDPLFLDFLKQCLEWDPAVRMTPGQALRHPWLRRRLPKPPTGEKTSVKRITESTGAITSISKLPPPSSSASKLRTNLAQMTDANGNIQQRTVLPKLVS

[13] = target: T5, Dual specificity tyrosine-phosphorylation-regulated kinase 2 (Homo sapiens); settings: at 10 µM
[14] = target: T6, Ephrin type-A receptor 1 (Homo sapiens) (UniProt P21709); settings: at 1 µM
T6 sequence (whole entry): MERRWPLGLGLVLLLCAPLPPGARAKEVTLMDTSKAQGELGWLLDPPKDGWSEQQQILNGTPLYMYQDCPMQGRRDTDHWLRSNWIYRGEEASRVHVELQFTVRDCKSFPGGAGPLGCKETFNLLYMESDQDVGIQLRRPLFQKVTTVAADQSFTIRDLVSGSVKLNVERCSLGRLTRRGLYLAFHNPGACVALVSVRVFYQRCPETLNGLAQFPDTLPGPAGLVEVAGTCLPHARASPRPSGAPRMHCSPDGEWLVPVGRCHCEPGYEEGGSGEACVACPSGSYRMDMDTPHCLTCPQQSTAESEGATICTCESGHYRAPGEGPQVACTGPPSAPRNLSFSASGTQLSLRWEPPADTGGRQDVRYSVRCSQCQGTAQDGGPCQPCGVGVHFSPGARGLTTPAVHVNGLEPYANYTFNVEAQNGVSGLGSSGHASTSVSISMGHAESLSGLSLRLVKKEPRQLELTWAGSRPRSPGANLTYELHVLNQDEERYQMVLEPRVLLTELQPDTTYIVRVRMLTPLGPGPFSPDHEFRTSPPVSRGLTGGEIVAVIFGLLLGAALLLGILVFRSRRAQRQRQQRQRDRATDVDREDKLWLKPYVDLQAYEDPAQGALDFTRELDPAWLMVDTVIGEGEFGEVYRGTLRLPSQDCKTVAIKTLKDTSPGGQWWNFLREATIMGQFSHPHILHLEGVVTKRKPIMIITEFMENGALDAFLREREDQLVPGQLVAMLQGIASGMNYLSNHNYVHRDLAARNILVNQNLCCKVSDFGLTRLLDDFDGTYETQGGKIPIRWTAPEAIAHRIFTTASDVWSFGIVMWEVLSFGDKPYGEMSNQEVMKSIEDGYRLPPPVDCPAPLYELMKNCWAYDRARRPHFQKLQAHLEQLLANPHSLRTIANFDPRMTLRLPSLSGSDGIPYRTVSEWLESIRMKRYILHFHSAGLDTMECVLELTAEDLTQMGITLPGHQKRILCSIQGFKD

[15] = target: T6, Ephrin type-A receptor 1 (Homo sapiens); settings: at 10 µM
[16] = target: Ephrin type-A receptor 2 (Homo sapiens) (UniProt P29317); settings: at 1 µM
Sequence of Ephrin type-A receptor 2 (Homo sapiens) (P29317 whole entry): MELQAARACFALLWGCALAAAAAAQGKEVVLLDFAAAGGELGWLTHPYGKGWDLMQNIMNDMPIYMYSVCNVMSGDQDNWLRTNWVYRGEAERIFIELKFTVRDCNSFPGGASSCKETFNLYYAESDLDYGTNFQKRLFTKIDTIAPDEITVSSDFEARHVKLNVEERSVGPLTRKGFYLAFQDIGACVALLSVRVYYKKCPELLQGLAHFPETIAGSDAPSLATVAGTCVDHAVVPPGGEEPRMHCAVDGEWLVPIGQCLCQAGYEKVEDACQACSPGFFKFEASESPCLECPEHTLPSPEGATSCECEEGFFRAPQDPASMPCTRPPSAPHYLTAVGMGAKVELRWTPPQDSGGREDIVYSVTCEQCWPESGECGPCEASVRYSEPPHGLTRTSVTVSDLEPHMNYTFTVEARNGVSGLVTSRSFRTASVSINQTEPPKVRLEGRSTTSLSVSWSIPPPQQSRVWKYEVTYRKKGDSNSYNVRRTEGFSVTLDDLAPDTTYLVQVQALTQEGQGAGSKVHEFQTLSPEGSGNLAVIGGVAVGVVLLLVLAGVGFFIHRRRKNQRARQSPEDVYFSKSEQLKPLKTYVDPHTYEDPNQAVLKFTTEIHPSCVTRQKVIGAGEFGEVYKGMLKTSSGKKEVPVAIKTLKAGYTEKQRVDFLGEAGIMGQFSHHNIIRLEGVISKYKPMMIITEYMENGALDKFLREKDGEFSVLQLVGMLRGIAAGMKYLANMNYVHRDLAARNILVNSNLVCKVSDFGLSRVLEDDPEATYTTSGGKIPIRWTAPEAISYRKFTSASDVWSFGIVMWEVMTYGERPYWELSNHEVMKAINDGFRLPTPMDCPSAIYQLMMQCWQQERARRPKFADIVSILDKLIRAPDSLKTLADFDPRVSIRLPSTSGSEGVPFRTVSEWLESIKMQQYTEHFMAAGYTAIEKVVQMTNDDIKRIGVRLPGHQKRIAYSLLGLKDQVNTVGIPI

[17] = target: Ephrin type-A receptor 2 (Homo sapiens) (UniProt P29317); settings: at 10 µM
[18] = target: T7, Ephrin type-A receptor 3 (Homo sapiens) (UniProt P29320); settings: at 1 µM
T7 sequence (whole entry): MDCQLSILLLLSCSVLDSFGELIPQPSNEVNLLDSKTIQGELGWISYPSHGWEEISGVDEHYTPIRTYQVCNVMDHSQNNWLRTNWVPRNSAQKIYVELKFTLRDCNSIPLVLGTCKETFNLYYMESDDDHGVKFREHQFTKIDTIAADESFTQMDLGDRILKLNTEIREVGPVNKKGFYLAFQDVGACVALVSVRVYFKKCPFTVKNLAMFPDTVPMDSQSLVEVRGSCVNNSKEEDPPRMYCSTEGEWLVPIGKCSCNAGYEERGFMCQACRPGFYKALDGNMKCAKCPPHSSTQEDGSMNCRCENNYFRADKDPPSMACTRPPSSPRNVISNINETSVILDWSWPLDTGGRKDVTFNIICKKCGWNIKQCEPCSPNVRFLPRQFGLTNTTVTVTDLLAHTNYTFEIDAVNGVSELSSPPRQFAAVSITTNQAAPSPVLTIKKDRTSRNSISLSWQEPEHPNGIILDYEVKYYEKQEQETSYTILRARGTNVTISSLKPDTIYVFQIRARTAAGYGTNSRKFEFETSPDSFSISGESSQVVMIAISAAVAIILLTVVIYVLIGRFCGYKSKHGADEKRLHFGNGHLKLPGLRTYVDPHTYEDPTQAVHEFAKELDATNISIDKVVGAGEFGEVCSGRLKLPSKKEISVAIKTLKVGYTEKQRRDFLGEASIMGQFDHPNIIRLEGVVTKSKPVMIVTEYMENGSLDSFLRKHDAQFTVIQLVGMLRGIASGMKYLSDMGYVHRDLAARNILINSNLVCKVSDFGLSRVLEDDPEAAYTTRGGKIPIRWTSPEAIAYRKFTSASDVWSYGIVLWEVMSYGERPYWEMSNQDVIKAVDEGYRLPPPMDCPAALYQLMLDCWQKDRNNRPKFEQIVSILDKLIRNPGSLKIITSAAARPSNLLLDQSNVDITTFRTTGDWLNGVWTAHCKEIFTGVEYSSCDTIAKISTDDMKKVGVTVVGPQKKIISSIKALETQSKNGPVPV

[19] = target: Epidermal growth factor receptor (Homo sapiens) (UniProt P00533); settings: at 1 µM
Sequence of Epidermal growth factor receptor (Homo sapiens) (P00533 whole entry): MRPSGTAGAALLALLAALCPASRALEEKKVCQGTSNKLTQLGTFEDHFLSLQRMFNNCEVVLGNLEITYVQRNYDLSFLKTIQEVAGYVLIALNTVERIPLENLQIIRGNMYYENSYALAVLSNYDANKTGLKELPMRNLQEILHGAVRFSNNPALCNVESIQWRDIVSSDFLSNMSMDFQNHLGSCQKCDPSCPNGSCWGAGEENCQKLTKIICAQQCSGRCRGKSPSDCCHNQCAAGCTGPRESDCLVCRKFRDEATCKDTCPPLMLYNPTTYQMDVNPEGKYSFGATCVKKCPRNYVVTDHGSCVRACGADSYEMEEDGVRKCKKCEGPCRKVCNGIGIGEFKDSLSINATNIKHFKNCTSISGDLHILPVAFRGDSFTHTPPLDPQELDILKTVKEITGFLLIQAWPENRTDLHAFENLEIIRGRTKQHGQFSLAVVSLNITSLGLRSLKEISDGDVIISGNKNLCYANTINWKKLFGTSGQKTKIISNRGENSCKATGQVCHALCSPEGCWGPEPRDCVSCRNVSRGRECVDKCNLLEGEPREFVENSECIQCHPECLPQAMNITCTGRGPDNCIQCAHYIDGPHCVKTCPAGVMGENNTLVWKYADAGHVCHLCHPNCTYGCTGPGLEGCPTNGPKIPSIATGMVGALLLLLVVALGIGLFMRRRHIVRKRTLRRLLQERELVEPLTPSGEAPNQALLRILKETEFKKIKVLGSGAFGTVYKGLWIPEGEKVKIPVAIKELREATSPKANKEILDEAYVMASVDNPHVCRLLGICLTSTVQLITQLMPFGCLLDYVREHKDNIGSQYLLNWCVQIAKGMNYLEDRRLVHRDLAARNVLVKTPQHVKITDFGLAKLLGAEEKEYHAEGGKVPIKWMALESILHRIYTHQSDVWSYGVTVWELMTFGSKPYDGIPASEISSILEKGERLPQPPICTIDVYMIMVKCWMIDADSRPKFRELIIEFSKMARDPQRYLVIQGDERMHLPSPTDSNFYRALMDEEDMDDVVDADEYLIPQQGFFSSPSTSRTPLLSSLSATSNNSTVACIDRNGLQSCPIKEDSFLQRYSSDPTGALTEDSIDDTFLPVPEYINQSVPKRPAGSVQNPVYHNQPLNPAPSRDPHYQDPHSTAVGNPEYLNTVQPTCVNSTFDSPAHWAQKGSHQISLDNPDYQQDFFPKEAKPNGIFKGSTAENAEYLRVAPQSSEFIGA

[20] = target: Epidermal growth factor receptor (Homo sapiens) (UniProt P00533); settings: at 10 µM

Sequence of Death-associated protein kinase 2 (Homo sapiens) (Q9UIK4 whole entry, looked up): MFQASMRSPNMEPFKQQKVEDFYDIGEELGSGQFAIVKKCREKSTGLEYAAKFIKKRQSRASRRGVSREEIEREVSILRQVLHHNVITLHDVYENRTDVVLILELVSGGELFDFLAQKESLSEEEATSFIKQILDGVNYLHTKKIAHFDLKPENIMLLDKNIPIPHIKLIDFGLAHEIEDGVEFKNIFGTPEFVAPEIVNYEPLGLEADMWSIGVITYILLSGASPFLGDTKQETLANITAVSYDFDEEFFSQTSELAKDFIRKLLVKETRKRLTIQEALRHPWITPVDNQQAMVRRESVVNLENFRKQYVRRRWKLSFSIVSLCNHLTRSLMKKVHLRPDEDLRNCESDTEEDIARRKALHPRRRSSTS
Sequence of Death-associated protein kinase 1 (Homo sapiens) (P53355 whole entry, looked up): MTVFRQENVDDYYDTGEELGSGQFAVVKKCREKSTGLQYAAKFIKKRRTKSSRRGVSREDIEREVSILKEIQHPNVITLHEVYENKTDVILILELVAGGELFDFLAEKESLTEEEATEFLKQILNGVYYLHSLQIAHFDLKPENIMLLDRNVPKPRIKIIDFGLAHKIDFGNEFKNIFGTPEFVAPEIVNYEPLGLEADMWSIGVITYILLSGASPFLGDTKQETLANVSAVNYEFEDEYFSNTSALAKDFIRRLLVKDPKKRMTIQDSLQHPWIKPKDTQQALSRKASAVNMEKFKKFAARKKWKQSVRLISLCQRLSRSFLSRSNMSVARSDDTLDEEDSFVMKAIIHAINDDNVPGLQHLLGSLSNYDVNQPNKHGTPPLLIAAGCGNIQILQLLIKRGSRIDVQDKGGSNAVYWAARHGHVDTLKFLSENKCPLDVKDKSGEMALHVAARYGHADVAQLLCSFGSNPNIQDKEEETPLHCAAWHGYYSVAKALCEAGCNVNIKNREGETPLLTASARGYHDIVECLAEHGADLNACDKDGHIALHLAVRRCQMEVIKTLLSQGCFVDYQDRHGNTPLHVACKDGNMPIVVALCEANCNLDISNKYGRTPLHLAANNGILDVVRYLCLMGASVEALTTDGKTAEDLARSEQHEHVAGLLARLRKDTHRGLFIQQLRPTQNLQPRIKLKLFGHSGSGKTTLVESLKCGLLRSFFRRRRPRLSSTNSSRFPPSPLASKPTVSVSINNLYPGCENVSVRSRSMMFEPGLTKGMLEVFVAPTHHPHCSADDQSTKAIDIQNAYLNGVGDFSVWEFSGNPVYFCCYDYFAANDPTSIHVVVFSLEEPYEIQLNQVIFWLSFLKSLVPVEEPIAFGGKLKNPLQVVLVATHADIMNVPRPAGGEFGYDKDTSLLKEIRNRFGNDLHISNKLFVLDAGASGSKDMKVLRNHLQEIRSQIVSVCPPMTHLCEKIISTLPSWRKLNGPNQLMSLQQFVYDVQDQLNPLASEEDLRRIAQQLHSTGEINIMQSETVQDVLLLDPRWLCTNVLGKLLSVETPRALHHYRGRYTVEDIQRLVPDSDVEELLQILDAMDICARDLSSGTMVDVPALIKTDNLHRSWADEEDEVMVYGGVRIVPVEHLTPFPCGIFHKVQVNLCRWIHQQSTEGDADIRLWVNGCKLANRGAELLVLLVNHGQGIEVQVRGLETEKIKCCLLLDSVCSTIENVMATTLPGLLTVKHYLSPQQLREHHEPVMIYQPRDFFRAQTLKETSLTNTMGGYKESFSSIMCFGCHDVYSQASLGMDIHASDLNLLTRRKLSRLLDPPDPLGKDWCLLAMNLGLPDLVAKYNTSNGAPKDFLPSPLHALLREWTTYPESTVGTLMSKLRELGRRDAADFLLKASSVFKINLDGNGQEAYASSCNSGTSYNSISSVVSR

Compound: O=C1Nc2ccccc2/C1=C1/Nc2ccccc2/C1=N\OCCC(O)CO (stereo not drawn)
- residual activity [1]: 43%
- residual activity [2]: 49%
- residual activity [3]: 12%
- residual activity [4]: 99%
- residual activity [5]: 35%
- residual activity [6]: 76%
- residual activity [7]: 46%
- residual activity [8]: 115%
- residual activity [9]: 69%
- residual activity [10]: 5%
- residual activity [11]: 3%
- residual activity [12]: 70%
- residual activity [13]: 52%
- residual activity [14]: 43%
- residual activity [15]: 42%
- residual activity [16]: 54%
- residual activity [17]: 14%
- residual activity [18]: 41%

Compound: CCOc1cc2ncnc(Nc3cccc(Br)c3)c2cc1OCC
- residual activity [1]: 85%
- residual activity [2]: 105%
- residual activity [3]: 102%
- residual activity [4]: 84%
- residual activity [5]: 66%
- residual activity [6]: 93%
- residual activity [7]: 66%
- residual activity [8]: 109%
- residual activity [9]: 135%
- residual activity [10]: 113%
- residual activity [11]: 60%
- residual activity [12]: 92%
- residual activity [13]: 58%
- residual activity [19]: -5%
- residual activity [20]: -4%
- residual activity [14]: 32%
- residual activity [15]: 4%
- residual activity [16]: 85%
- residual activity [17]: 18%
- residual activity [18]: 81%
